Assay results as given in PubChem BioAssay (Tox21).
Inconclusive results are not listed. Where a call stands in place of a potency, no number is given. Activity calls are given as the source filed them. Unless noted, the call rests on the fitted dose curve; in most records, active means well fitted curve in the direction sought with a large enough effect in the repeat runs; inconclusive means weak or mixed curves; inactive means no such curve, though single readings can be large; an effect the other way counts as inactive or inconclusive.

How the values were obtained:
[1] = qHTS assay to identify small molecule antagonists of the glucocorticoid receptor (GR) signaling pathway - cell viability counter screen (AID 720693); further: nearly all actives have a fitted effect of over 55% in size
[2] = qHTS assay for identifying genotoxic compounds that show differential cytotoxicity against isogenic chicken DT40 cell lines with known DNA damage response pathways - wild type cell line (AID 743012); further: nearly all actives have a fitted effect of over 60% in size; further: potency means the concentration at half of the fitted maximal effect
In short: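 Viability by ATP luminescence (CellTiter-Glo, 30 min RT) after 40 h compound treatment at 37 C/5% CO2, using 300 parental DNA repair-proficient DT40 cells per well.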

[3] = qHTS assay to identify small molecule antagonists of the androgen receptor (AR) signaling pathway using the MDA cell line - cell viability counter screen (AID 743041; further: nearly all actives have a fitted effect of over 45% in size; further: potency means the concentration at half of the fitted maximal effect)
In short: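 Compound exposure lasted 16 h at 37C in MDA-kb2 AR-luc cells stimulated with R1881. Protease-based CellTiter-Fluor reagent was applied for the final 30 min and fluorescence measured.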

[4] = qHTS assay to identify small molecule antagonists of the thyroid receptor (TR) signaling pathway - cell viability counter screen (AID 743064); further: nearly all actives have a fitted effect of over 50% in size
In short: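 Counter screen for cytotoxicity: compound plus T3 (1 nM final) on GH3.TRE-Luc cells, 23.5 h at 37 °C, then fluorescence viability readout with CellTiter-Fluor.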

[5] = qHTS assay to identify small molecule antagonists of the thyroid receptor (TR) signaling pathway (AID 743065); further: series mostly up to about 70 µM; nearly all actives have a fitted effect of over 55% in size
In short: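 GH3.TRE-Luc rat pituitary cells (two TREs driving luciferase) were dosed with compound, then stimulated with 1 nM T3 (final) for 23.5 h at 37 C. ONE-Glo luminescence was the read-out, with CellTiter-Fluor fluorescence as the cytotoxicity counter-screen.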

[6] = test system: thyroid hormone receptor (rat, GH3 cells); test: qHTS assay to identify small molecule agonists of the thyroid receptor (TR) signaling pathway (AID 743066; calls by dose curve)
[7] = molecular target: Estrogen receptor (Homo sapiens) (UniProt P03372); test: qHTS assay to identify small molecule antagonists of the estrogen receptor alpha (ER-alpha) signaling pathway (AID 743069; active means well fitted curve in the direction sought with a large enough effect in the signal ratio in the repeat runs, not every such curve was filed as active; the % refers to the signal ratio)
Sequence of Estrogen receptor (Homo sapiens) (P03372 whole entry, looked up): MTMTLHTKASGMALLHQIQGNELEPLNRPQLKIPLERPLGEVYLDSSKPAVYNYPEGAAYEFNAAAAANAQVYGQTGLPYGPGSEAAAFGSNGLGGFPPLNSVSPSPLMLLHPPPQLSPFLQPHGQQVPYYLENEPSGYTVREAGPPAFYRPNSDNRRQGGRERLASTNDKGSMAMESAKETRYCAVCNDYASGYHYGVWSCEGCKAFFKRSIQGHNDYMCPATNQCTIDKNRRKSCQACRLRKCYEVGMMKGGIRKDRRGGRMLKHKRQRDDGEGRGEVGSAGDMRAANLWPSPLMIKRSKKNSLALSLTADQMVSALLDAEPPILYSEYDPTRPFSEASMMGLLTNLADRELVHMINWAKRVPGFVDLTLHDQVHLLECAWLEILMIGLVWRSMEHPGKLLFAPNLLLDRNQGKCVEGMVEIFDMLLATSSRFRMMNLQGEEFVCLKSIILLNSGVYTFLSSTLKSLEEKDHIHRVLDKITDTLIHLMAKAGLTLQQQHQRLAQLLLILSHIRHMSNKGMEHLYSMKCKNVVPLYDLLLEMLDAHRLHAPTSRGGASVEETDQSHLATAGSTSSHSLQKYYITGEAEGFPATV
In short: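 In this cell-based reporter format, GripTite HEK293 cells harbouring ER-alpha-UAS-bla were grown overnight with 2% charcoal-stripped FBS, dosed with DMSO-dissolved compounds, then challenged with 17beta-estradiol. After 18 hr at 37C, beta-lactamase activity was detected by FRET fluorescence.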

[8] = qHTS assay to identify small molecule antagonists of the estrogen receptor alpha (ER-alpha) signaling pathway - cell viability counter screen (AID 743074; calls by dose curve; further: nearly all actives have a fitted effect of over 45% in size)
[9] = molecular target: Estrogen receptor (Homo sapiens) (UniProt P03372); test: qHTS assay to identify small molecule agonists of the estrogen receptor alpha (ER-alpha) signaling pathway (AID 743075; calls by dose curve)
[10] = molecular target: Estrogen receptor (Homo sapiens) (UniProt P03372); test: qHTS assay to identify small molecule agonists of the estrogen receptor alpha (ER-alpha) signaling pathway using the BG1 cell line (AID 743079); further: nearly all actives have a fitted effect of over 20% in size
[11] = qHTS assay to identify small molecule antagonists of the estrogen receptor alpha (ER-alpha) signaling pathway using the BG1 cell line (AID 743080; calls by dose curve;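 further: BG1 cells stimulated with 17beta-estradiol alongside compound; series mostly up to about 70 µM; nearly all actives have a fitted effect of over 25% in size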)
In short: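 BG1-Luc-4E2 cells (endogenous full-length ER-alpha, 4xERE luciferase) hormone-starved 5 days in charcoal-stripped FBS, plated 4,000/well for 24 h, then compound plus 17beta-estradiol for 21.5 h at 37 C; ONE-Glo luminescence read.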

[12] = qHTS assay to identify small molecule antagonists of the estrogen receptor alpha (ER-alpha) signaling pathway using the BG1 cell line - cell viability counter screen (AID 743081);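 further: compound given together with 17beta-estradiol as the ER stimulus; series mostly up to about 70 µM; nearly all actives have a fitted effect of over 45% in size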
[13] = molecular target: Aromatase (Homo sapiens) (UniProt P11511); test: qHTS assay to identify aromatase inhibitors (AID 743083); further: nearly all actives have a fitted effect of over 55% in size; further: potency means the concentration at half of the fitted maximal effect
Sequence of Aromatase (Homo sapiens) (P11511 whole entry, looked up): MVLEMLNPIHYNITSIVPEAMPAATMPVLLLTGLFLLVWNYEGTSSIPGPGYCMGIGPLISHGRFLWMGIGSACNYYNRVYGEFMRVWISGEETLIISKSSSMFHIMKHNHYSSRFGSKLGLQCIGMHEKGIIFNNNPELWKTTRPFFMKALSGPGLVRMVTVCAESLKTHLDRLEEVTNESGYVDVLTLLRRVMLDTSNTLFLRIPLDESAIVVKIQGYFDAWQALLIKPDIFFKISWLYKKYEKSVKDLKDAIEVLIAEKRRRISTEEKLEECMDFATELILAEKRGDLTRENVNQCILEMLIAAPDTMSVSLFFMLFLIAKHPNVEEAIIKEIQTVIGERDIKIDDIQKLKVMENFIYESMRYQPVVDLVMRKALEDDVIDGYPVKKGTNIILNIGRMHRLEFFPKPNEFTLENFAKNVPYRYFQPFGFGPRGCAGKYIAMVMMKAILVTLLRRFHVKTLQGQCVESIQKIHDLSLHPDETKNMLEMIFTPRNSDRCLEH

[14] = qHTS assay for identifying genotoxic compounds that show differential cytotoxicity against isogenic chicken DT40 cell lines with known DNA damage response pathways - Rad54/Ku70 mutant cell line (AID 743015); further: nearly all actives have a fitted effect of over 60% in size; further: potency means the concentration at half of the fitted maximal effect
[15] = qHTS assay to identify small molecule antagonists of the androgen receptor (AR) signaling pathway - cell viability counter screen (AID 743033; further: nearly all actives have a fitted effect of over 45% in size)
[16] = molecular target: Androgen receptor (Homo sapiens) (UniProt P10275); test: qHTS assay to identify small molecule antagonists of the androgen receptor (AR) signaling pathway (AID 743035; active means well fitted inhibition curve with a large enough effect in the signal ratio in the repeat runs, not every such curve was filed as active; the % refers to the signal ratio)
Sequence of Androgen receptor (Homo sapiens) (P10275 whole entry, looked up): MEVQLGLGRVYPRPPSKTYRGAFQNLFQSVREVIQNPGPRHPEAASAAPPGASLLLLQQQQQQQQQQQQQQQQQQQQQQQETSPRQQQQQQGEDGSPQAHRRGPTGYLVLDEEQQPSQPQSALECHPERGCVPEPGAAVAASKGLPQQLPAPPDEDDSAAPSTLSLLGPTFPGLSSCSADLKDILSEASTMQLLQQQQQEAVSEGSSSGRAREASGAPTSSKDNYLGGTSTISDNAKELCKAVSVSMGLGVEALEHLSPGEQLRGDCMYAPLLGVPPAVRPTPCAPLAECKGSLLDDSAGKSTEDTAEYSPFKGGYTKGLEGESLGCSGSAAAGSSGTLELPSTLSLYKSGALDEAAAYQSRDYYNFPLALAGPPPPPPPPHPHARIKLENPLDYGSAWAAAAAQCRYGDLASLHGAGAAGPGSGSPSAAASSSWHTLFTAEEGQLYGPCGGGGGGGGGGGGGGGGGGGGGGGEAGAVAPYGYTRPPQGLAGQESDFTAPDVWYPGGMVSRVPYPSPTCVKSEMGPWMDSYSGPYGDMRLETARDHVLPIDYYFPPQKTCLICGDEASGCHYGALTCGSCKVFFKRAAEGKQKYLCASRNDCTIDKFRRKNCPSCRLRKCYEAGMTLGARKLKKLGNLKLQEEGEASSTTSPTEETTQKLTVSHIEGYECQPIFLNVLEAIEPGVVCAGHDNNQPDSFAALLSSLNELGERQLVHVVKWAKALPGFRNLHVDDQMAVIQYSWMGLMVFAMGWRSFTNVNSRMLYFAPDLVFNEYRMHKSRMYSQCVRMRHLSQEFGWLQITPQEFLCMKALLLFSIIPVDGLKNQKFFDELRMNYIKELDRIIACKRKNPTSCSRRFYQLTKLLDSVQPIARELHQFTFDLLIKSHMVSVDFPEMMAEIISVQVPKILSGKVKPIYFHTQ
In short: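 Antagonist mode: AR-bla HEK293 cells co-treated with test compounds and agonist R1881 for 16 h at 37C, 5% CO2. Beta-lactamase activity read as FRET fluorescence after 2 h room-temperature substrate loading.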

[17] = molecular target: Androgen receptor (Homo sapiens) (UniProt P10275); test: qHTS assay to identify small molecule agonists of the androgen receptor (AR) signaling pathway using the MDA cell line (AID 743040; further: nearly all actives have a fitted effect of over 20% in size)
In short: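 Testing was done with the MDA-kb2 AR-luc line, a human breast carcinoma stably transfected with MMTV-luciferase containing AR and GR response elements. Cells were exposed 16 h at 37C before ONE-Glo luminescence detection.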

[18] = molecular target: Androgen receptor (Homo sapiens) (UniProt P10275); test: qHTS assay to identify small molecule antagonists of the androgen receptor (AR) signaling pathway using the MDA cell line (AID 743042; further: nearly all actives have a fitted effect of over 55% in size)
In short: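 MDA-kb2 breast carcinoma cells carrying MMTV-luciferase (AR/GR responsive) were co-treated with compounds and the agonist R1881 for 16 h at 37C. Inhibition read as ONE-Glo luminescence; CellTiter-Fluor fluorescence measured in parallel for cytotoxicity.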

[19] = qHTS assay for identifying genotoxic compounds that show differential cytotoxicity against isogenic chicken DT40 cell lines with known DNA damage response pathways - Rev3 mutant cell line (AID 743014); further: nearly all actives have a fitted effect of over 55% in size; further: potency means the concentration at half of the fitted maximal effect
[20] = molecular target: Androgen receptor (Homo sapiens) (UniProt P10275); test: qHTS assay to identify small molecule agonists of the androgen receptor (AR) signaling pathway (AID 743036; active means well fitted activation curve with a large enough effect in the signal ratio in the repeat runs, with a control signal flat, not every such curve was filed as active; the % refers to the signal ratio)
In short: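 In this Tox21 qHTS, 2,000 HEK293 AR-bla cells per well were incubated with compounds for 16 h at 37C and 5% CO2. Fluorescence intensity was recorded 2 h after adding LiveBLAzer B/G FRET substrate at room temperature.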

SMILES | outcome [1] | Potency [2] | Potency [3] | Potency [4] | Potency [5] | outcome [6] | outcome [7] | outcome [8] | outcome [9] | Potency [10] | Potency [11] | outcome [12] | Potency [13] | Potency [14] | Potency [15] | Potency [16] | outcome [17] | Potency [18] | Potency [19] | outcome [20]
CCCCN | inactive | inactive | inactive | inactive | inactive | inactive | inactive | inactive | inactive | inactive | inactive | inactive | inactive | – | – | – | – | – | – | –
CNS(=O)(=O)CCc1ccc2[nH]cc(C3CCN(C)CC3)c2c1 | inactive | inactive | inactive | – | inactive | inactive | inactive | – | inactive | inactive | inactive | inactive | inactive | inactive | inactive | – | – | – | – | –
Nc1ccc2cc(S(=O)(=O)O)cc(O)c2c1 | inactive | inactive | inactive | inactive | inactive | inactive | inactive | inactive | inactive | inactive | inactive | inactive | inactive | – | inactive | inactive | inactive | inactive | – | –
COc1cc(C(=S)N2CCOCC2)cc(OC)c1OC | inactive | inactive | inactive | inactive | – | inactive | inactive | inactive | inactive | inactive | inactive | inactive | inactive | – | inactive | – | – | – | – | –
O=S(=O)(O)c1cc(O)c2ccc(Nc3ccccc3)cc2c1 | inactive | – | inactive | inactive | – | inactive | inactive | inactive | inactive | – | inactive | inactive | inactive | inactive | inactive | – | – | – | inactive | –
CC(C)CCCC(C)(C)O | inactive | inactive | inactive | inactive | inactive | inactive | inactive | inactive | inactive | inactive | inactive | inactive | inactive | – | inactive | – | – | – | – | –
Nc1ccc([N+](=O)[O-])c(N)c1 | inactive | inactive | 59.6 µM (active) | – | inactive | inactive | inactive | – | inactive | – | inactive | – | inactive | inactive | inactive | – | – | – | – | –
CC(C)(C)OC(=O)c1ccc(O)cc1 | inactive | inactive | inactive | inactive | inactive | inactive | – | inactive | – | – | – | inactive | inactive | – | inactive | – | inactive | inactive | – | –
CCCCCCCCSCC | inactive | – | inactive | inactive | inactive | inactive | inactive | inactive | inactive | inactive | inactive | inactive | inactive | inactive | inactive | – | – | – | inactive | –
COC(=O)c1ccccc1C(=O)c1ccc(OCCN2CCCCC2)cc1 | inactive | 1.88 µM (active) | inactive | – | – | inactive | inactive | inactive | inactive | inactive | inactive | inactive | inactive | 2.11 µM (active) | inactive | – | – | – | – | –
O=Cc1ccc(Cl)c(Cl)c1 | inactive | inactive | inactive | – | inactive | inactive | – | inactive | – | – | – | inactive | inactive | – | inactive | – | – | – | – | –
O=C1c2ccccc2C(=O)c2cc(S(=O)(=O)O)ccc21 | inactive | inactive | inactive | inactive | inactive | inactive | inactive | inactive | inactive | inactive | inactive | inactive | inactive | – | inactive | – | – | – | – | –
Cc1cc(C(C)(C)C)c(O)c(C)c1CC1=NCCN1 | inactive | – | inactive | inactive | inactive | inactive | inactive | inactive | inactive | inactive | inactive | inactive | inactive | – | – | inactive | inactive | inactive | inactive | –
O=C(O)c1cc(Br)c(O)c(Br)c1 | inactive | – | inactive | inactive | inactive | inactive | – | inactive | – | – | – | inactive | inactive | inactive | inactive | inactive | inactive | inactive | – | inactive
COC(=O)[C@@H]1[C@H]2C[C@H]3c4[nH]c5ccccc5c4CCN3C[C@@H]2CC[C@@H]1O | inactive | – | inactive | inactive | – | inactive | inactive | inactive | inactive | inactive | inactive | inactive | inactive | – | inactive | – | – | – | – | –
N#Cc1ccc(C(=O)O)cc1 | inactive | – | inactive | inactive | inactive | inactive | – | inactive | – | – | – | inactive | inactive | – | inactive | inactive | inactive | inactive | 30.6 µM (active) | –
CC(C)CC(=O)O | – | – | inactive | – | – | – | inactive | inactive | inactive | inactive | inactive | inactive | inactive | – | inactive | – | – | – | – | –
CCOc1cc([N+](=O)[O-])c(OCC)cc1N1CCOCC1 | – | inactive | inactive | inactive | – | inactive | – | inactive | inactive | inactive | inactive | inactive | 34.4 µM (active) | inactive | inactive | – | – | – | – | –
O=C(c1ccc(O)cc1)c1ccc(O)c(O)c1O | inactive | – | – | inactive | inactive | inactive | – | – | – | – | – | inactive | inactive | – | inactive | – | – | – | – | –
Cc1ccsc1/C=C/C1=NCCCN1C | – | inactive | inactive | inactive | inactive | inactive | inactive | inactive | inactive | inactive | inactive | inactive | inactive | inactive | inactive | – | – | – | inactive | –
